Reference: PubChem BioAssay AID2551 (National Center for Advancing Translational Sciences (NCATS), 2010)
Among all 310,000 compounds or so, about 17,000 (5.5%) were called active. Not shown: some 11% with an inconclusive outcome. Calls follow the shape of the dose curve; as a rule, active = well fitted inhibition curve with a large enough effect; inconclusive = small, poorly fitted or top-dose-only effect, or effect the other way; inactive = no such curve, though single readings can be large or run the other way. The list comes from a sample in which actives are over-represented; it also holds similar structures and randomly drawn compounds. A call without a number means that no potency is given here.

Biological target: Nuclear receptor ROR-gamma (Mus musculus) (UniProt P51450)
Sequence (P51450 whole entry, looked up): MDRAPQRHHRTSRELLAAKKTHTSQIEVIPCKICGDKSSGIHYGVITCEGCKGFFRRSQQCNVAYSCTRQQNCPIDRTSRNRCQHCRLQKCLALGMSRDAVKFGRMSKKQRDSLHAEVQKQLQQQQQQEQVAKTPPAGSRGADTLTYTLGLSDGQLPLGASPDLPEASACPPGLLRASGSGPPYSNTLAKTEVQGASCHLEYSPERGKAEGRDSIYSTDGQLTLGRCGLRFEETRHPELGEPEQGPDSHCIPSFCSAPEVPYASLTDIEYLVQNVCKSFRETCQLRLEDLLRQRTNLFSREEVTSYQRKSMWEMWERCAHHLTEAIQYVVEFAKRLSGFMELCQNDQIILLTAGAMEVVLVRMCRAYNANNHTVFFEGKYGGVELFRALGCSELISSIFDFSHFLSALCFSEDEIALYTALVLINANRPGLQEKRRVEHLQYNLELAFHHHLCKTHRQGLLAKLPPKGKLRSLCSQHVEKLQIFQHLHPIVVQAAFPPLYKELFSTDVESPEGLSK
Experiment: qHTS for inhibitors of ROR gamma transcriptional activity; also: nearly all actives have a fitted effect of over 60% in size
Details: Drosophila S2 Gal4-RORgamma UAS-luciferase reporter, 20 h; series mostly up to 53.6 µM
Procedure, shortened: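 Stably transfected Drosophila Schneider cells are the test system, with ROR gamma fused to Gal4 and luciferase under UAS control; luminescence is read after 20 hr of 700 uM copper sulfate induction at ambient temperature.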
Potency is read from the fitted curve at half-maximal effect.

| Structure (SMILES) | Potency |
| --- | --- |
| COCC1CCN(C(=O)CCc2nnc(C3(c4ccc(Cl)cc4)CCC3)o2)C1 (stereo not given) | inactive |
| C/C=C/C(=O)OCc1csc(CC(=O)Nc2ccccc2C)n1 | inactive |
| COc1ccc(C2=NS(=O)(=O)N(C)C(C(=O)N3CCCCC3)=C2)cc1 | inactive |
| CCOC(=O)c1ccc(NC(=O)C2CC(=O)Nc3nc4ccccc4n32)cc1 (stereo not given) | inactive |
| Cc1nonc1NC(=O)c1ccccc1Br | inactive |
| Cc1ccc(S(=O)(=O)Oc2ccc(/C=N/NC(=O)c3ccncc3)cc2)cc1 | inactive |
| COc1ccc(CN(C)C(=O)Cc2c[nH]c3ccccc23)c(OC)c1OC | inactive |
| CCc1ccc(S(=O)(=O)Nc2cc3c(cc2N2CCCCC2)n(C)c(=O)c(=O)n3C)cc1 | inactive |
| Cc1ccc(C)c(N2CCN(S(=O)(=O)c3c(C)[nH]c(C)c3C(=O)N3CCCC3)CC2)c1 | inactive |
| CCn1c(CSCc2c(Cl)cccc2Cl)n[nH]c1=S | 3.16 µM (active) |
| CCN(CC)CC(=O)c1c[nH]c2ccc(OC)cc12 | inactive |
| COc1ccc(OC)c(NC(=S)N2CCc3ccccc3C2)c1 | 17.8 µM (active) |
| Cc1cccn2c(=O)c3cc(C(=O)NCC4CCCO4)c(=N)n(Cc4ccc(F)cc4)c3nc12 (stereo not given) | inactive |
| COc1ccc(-c2nn(-c3ccccc3)cc2/C=C\C(=O)N2CCOCC2)cc1[N+](=O)[O-] | inactive |
| Cc1ccccc1N1CC(C(=O)Nc2ccc3c(c2)OCO3)CC1=O (stereo not given) | inactive |
| COc1ccc(C(=O)O)cc1S(=O)(=O)NCc1cccnc1 | inactive |
| CCCn1c(C(C)Nc2nc(-c3ccc(C)cc3)cs2)nc2cc(Cl)c(N3CCCCC3)cc21 (stereo not given) | 7.08 µM (active) |
| Cc1ccccc1Nc1nnc(C)c(=O)[nH]1 | inactive |
| Clc1ccc(-c2cc(-c3ccccn3)on2)c(Cl)c1 | 3.98 µM (active) |
| COc1ccc(-c2cc(=O)oc3cc(OC(C)C(=O)Nc4ccc(CN5CCOCC5)cc4)ccc23)cc1 (stereo not given) | inactive |
| O=C(NCc1ccco1)/C(=C/c1ccco1)NC(=O)c1ccccc1 | inactive |
| COc1cccc(C(=O)N/N=C(\C)c2cccc(NC(=O)c3ccc(F)cc3)c2)c1OC | inactive |
| Cn1c(=O)c2c(SCC(=O)NCC3CCCO3)nc(CC(C)(C)C)nc2n(C)c1=O (stereo not given) | inactive |
| c1c2c(cc3sc(N4CCCCC4)nc13)OCCO2 | 0.794 µM (active) |
| O=C(Nc1nnc(-c2ccc(F)cc2)s1)c1c(F)cccc1Cl | inactive |
| CCOC(=O)c1c(-c2ccccc2)oc2cc(Br)c(O)c(C=O)c12 | inactive |
| O=[N+]([O-])c1cc(Br)c(O)c(/C=N/Nc2nc3ccccc3s2)c1 | inactive |
| COCCN1C(=O)N[C@@H](CCc2ccccc2)[C@H](C(C)=O)[C@H]1C | inactive |
| COc1ccccc1-c1n[nH]c2c1[C@H](C)CC[C@H]2C(C)C | 3.16 µM (active) |
| O=C(Nc1nncs1)c1ccccc1NS(=O)(=O)c1cccs1 | inactive |
